# From PubChem BioAssay (NCI)
# About 83,000 compounds went through this panel and 20% of them were active in at least one assay; those are over-represented in the sample as a whole.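 In brief: 96-well plates, 48 h treatment, single concentration, percent growth endpoint.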 Values without a mark were called inactive. The source made the active and inactive calls.
# Test system: NCI-H23 lung
# Assay: NCI-60 one-dose screen, 48 h (100 = growth as untreated, 0 = no growth, -100 = all killed)
# Settings: 10 µM unless noted
# Description: Growth inhibition of the NCI-H23 human Non-Small Cell Lung tumor cell line is measured as a screen for anti-cancer activity. Cells are grown in 96 well plates and exposed to the test compound for 48 hours. Compounds are tested at a single concentration, which is 10^-5 M for most compounds. The reported endpoint is percent growth (GI% or GIPRCNT), where numbers from 0 - 100% represent growth inhibition, and numbers from -100% - 0 represent cell death. For example, a value of 40 represents 60% growth inhibition. A value of 0 means no net growth occurred over the course of the experiment. A value of -40 indicates 40% of cells at the beginning of the experiment died by the end of the experiment. A value of -100 means all cells are dead at the end of the experiment.
# NCI-60 Human Tumor Cell Lines Screen was performed using the standard one-dose NCI protocol, which is described in more detail at https://dtp.cancer.gov/discovery_development/nci-60/default.htm.
# Compounds with GIPRCNT values below 10 were considered active. Activity score was based on GIPRCNT using the following formula: […]
# Score is 0 for GIPRCNT values of 100 or above, 50 for GIPRCNT values of 0, and 100 for GIPRCNT values of -100.
row,Structure (SMILES),growth
1,CC1=C2[C@@H](CC1)[C@]1(C)O[C@@](C(C)C)(C[C@H]1OC(=O)[C@H](C)O)[C@H]2OC(=O)/C=C/c1ccccc1,90.7%
2,CCOC(=O)c1ccc(NC(=O)c2nc(-c3cc(OC)c(OC)c(OC)c3)n(-c3ccc(Cl)cc3)n2)cc1,91.3%
3,C=CCn1c(C)nc2ccc(Nc3nc(Nc4ccc5nc(C)n(CC=C)c5c4)c4ccccc4n3)cc21,32.8%
4,O=C(/C=C/c1ccco1)Nc1ncc(Cc2cccc(C(F)(F)F)c2)s1,22.4%
5,COC1=CC(c2ccc[nH]2)=N/C1=C\c1[nH]c(C)c(CC(=O)OCc2ccccc2)c1CCC(=O)OCc1ccccc1,-12.6% (active)
6,CC(=O)Oc1ccc(C)cc1C,103%
7,COc1ccc(/C=N\Nc2nc(SCCC(C)C)nc(-c3ccc(OC)cc3)c2C#N)cc1,72.1%
8,O=[N+]([O-])c1cccc(-c2nc3cc4nc5ccccc5[nH]c4cc3n2)c1,90.1%
9,CC/C=C\C[C@H](O)C/C=C1/C(=O)C=C[C@@H]1C/C=C\CCCC(=O)N(C)C,-27% (active)
10,Oc1c(Br)cc(Br)c2ccc(Cn3cc(-c4ccc(C(F)(F)F)cc4)nn3)nc12,84.7%
11,Nc1c(C(=O)Nc2ccccc2F)sc2nc3c(cc12)CCCC3,51.2%
12,NC(=O)c1c(NC(=O)c2ccc3ccccc3c2)sc2c1CCC(=O)C2,35.4%
13,COCCNC(=O)Nc1ccc2nc(-c3cccs3)c(-c3cccs3)nc2c1,90%
14,O=C(O)c1cn(C2CC2)c2cc(N3CCN(Cc4ccc5ccccc5c4O)CC3)c(F)cc2c1=O,26.4%
15,CC(=O)N1N=C(c2ccc(Nc3nc(Nc4ccccc4)nc(Nc4ccccc4)n3)cc2)CC1c1cccc([N+](=O)[O-])c1 (stereo not given),94.6%
16,COc1ccc(-c2cc(-c3cccnc3)nc3sc4c(=O)[nH]c(-c5ccc(Cl)cc5)nc4c23)cc1OC,98.8%
17,CC(C)c1ccc(C(=O)Nc2nc3ccc(O)c(CN(C)C)c3s2)cc1,88.9%
18,Cc1c(O)cc(-c2cnc(Nc3ccccc3)s2)c(O)c1C,87.1%
19,Nc1ncnc2c1C(c1ccc(Br)cc1)c1sc3c(F)cccc3c1O2 (stereo not given),88.5%
20,C=CCN=c1sc2c(n1NC(=O)c1cc3ccc1CCc1ccc(cc1)CC3)C(=O)c1ccccc1C2=O,-34.1% (active)

row,Structure (SMILES),growth
1,c1csc(-c2ccc(CNc3c4ccccc4nc4ccccc34)cc2)c1,38.2%
2,O=C(Nc1ccc(Oc2cccc(Cl)c2)c(Cl)c1)c1cnccn1,46.1%
3,CCOc1ccccc1Cn1ccnc1CCc1c(Cl)c(O)cc(O)c1C(=O)OC,95.4%
4,CCOC(=O)n1ccn(C)c1=S,107%
5,C=CCSc1nnc(NC(=O)CCl)s1,93.6%
6,CCOC(=O)c1cc2c(n1Cc1cc(OC)c(OC)c(OC)c1)-c1nc(N)sc1CCC2,62.9%
7,N#CC1=C(N)Oc2c(c(=O)[nH]c3ccc(Cl)cc23)C12C(=O)c1ccccc1C2=O,93.4%
8,O=C1/C(=C/c2cn(-c3ccccc3)nc2-c2ccccc2)SC(=S)N1C1CCCCC1,96.1%
9,COc1ccc(-c2cc(-c3ccc(Cl)cc3)c(C#N)c(=O)n2Cc2ccc(C(=O)Nc3ccccc3N)cc2)cc1,77.2%
10,CCCCCC(/C=N\NC(=S)N/N=C/C(=C/c1ccccc1)CCCCC)=C\c1ccccc1,70.6%
11,Cn1c(=O)cc2c3c(c(NCCCO)ccc31)C(=O)c1ccccc1-2,47.2%
12,COCCOc1cc2ncnc(N3CCN(c4ncc(S(=O)(=O)N5CCCCC5)cn4)CC3)c2cc1OCCOC,91.5%
13,COc1ccc(F)cc1/C=C/C(=O)/C=C(/C=C/c1cc(F)ccc1OC)OB(F)F,35.2%
14,Cc1cc(C(=O)O)c(C)n1-c1cccc(C(=O)O)c1,78.7%
15,COc1cc(C2c3cc(OC(C)=O)c(OC)cc3CC3C(=O)OCC32)ccc1OC(C)=O (stereo not given),105%
16,CCCCNC(=O)Oc1ccc(/C(=C(/C)Cc2ccc(OC)cc2)c2ccc(OCCN3CCCC3)cc2)cc1,85.9%
17,Cc1csc(Nc2nc(-c3ccccn3)nc(C(Cl)(Cl)Cl)n2)n1,84.9%
18,C1CN(SSN2CCOCC2)CCO1,3.63% [100 µM] (active)
19,N#Cc1nc(-c2ccc(F)cc2)oc1S(=O)(=O)N1CCOCC1,70.3%
20,Cc1cc(N2CCCCC2)cc(C)c1-c1csc(NC(=O)c2ccncc2)n1,45.1%
